Results taken from PubChem BioAssay (Tox21).
Results filed as inconclusive are left out. The source made the active and inactive calls. Calls come from the whole dose curve; as a rule, active = well fitted cell-killing curve with a large enough effect in the repeat runs; inconclusive = weak or mixed curves, or effect the other way; inactive = no such curve, though single readings can be large or run the other way.

assay: qHTS assay to identify small molecule antagonists of the thyroid receptor (TR) signaling pathway - cell viability counter screen (AID 743064); settings: GH3.TRE-Luc viability, CellTiter-Fluor, 24 h; series mostly up to 70.3 µM; activity change, negative = cytotoxic: at the top concentration; note: nearly all actives have a fitted effect of over 50% in size
Method in brief: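 Viability of T3-stimulated (1 nM final) GH3.TRE-Luc cells is measured by CellTiter-Fluor fluorescence after 23.5 h compound exposure at 37 °C plus 30 min reagent incubation.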
% is set by controls: 0 for no effect and ±100 for the full control effect; potency is the fitted concentration of half-maximal effect.

Row | Compound | Potency | activity change, negative = cytotoxic
1 | O=C(O)CN(CCN(CC(=O)O)CC(=O)O)CCN(CC(=O)O)CC(=O)O | 26.6 µM (active) | 
2 | CCN(CCCc1ccccc1)CCCc1ccccc1 |  | -27.7% [at 32.5 µM] (inactive)
3 | CC(C)S |  | -7.04% [at 95 µM] (inactive)
4 | CC1(C)C(=O)N(Cl)C(=O)N1Br |  | -6.22% (inactive)
5 | ClC(Cl)Cl | inactive | 
6 | CCNCCO |  | 23.1% (inactive)
7 | CCc1nnc(NS(=O)(=O)c2ccc(N)cc2)s1 |  | -7.23% (inactive)
8 | O=S(=O)(O)C(F)(F)F |  | 2.24% (inactive)
9 | CC1CN(c2ccccc2)NC1=O (stereo unspecified) |  | 5.88% (inactive)
10 | COc1ccc(S(=O)(=O)Nc2nnc(CC(C)C)s2)cc1 | inactive | 
11 | COc1cc(Cl)ccc1Cl |  | 1.61% [at 95 µM] (inactive)
12 | C[C@]12C(=O)OC(=O)[C@H]1[C@H]1C=C[C@@H]2C1 |  | 6.98% [at 95 µM] (inactive)
13 | CC(C)C[C@H](NC(=O)OCC1c2ccccc2-c2ccccc21)C(=O)O |  | 0.891% (inactive)
14 | O=c1[nH]c(=O)n([C@H]2C[C@H](O)[C@@H](CO)O2)cc1C(F)(F)F |  | 8.94% (inactive)
15 | CC(C)(CO)[C@@H](O)C(=O)NCCC(=O)O | inactive | 
16 | O=c1oc2c(O)c(O)cc3c(=O)oc4c(O)c(O)cc1c4c23 |  | 5.71% (inactive)
17 | O=C(O)c1ccccc1Nc1cc(Cl)ccc1C(=O)O |  | 12.2% (inactive)
18 | CC(=O)Nc1ccc(C)c(Cl)c1 |  | 6.29% (inactive)
19 | Cc1cccc(C)c1NC(=O)CN1CCCCCC1 |  | -2.21% (inactive)
20 | CCOC(=O)C1CC(=O)C(=C(O)C2CC2)C(=O)C1 (stereo unspecified) |  | -1.34% (inactive)
21 | CC1=C(O)C(=O)OC1C (stereo unspecified) |  | 15.7% (inactive)
22 | CC(C)=CCCC(C)CCOC=O (stereo unspecified) |  | 25% (inactive)
23 | Oc1ccccc1F |  | -12.5% (inactive)
24 | NC/C=C/C(=O)O |  | 10.4% (inactive)
25 | CCCCCCCCc1ccc(S(=O)(=O)O)cc1 |  | -14.1% (inactive)
26 | COC(=O)c1ccc(OC)cc1 |  | 6.14% (inactive)
